Measured values reported in the supplement of paper PMC10849652.
Targets with a hit are over-represented here; the source holds about 7,900 in all. About 0.6% of all pairs of compound and target were hits.

What was measured:
Experiment in all cases: log2 fold change, soluble protein after heating vs DMSO (PISA); higher = thermal stabilisation; K562 cells, 10 uM, 30 min; active = over 0.2 and 3.5 SD of the protein, either way, in both replicates (recomputed)
bafetinib = compound: Cc1ccc(NC(=O)c2ccc(CN3CC[C@H](N(C)C)C3)c(C(F)(F)F)c2)cc1Nc1nccc(-c2cncnc2)n1 [bafetinib]
Outline: (§1)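 K562 cells (2×10^6 cells/mL) were treated with 10 μM compound for 30 min, and aliquots were heated for 3 min over 48°C-58°C. Pooled aliquots were extracted in PBS with 0.5% NP-40 at 4°C, and the supernatant after 21,000xg for 90 min was measured by TMTpro 16plex LC-MS/MS with channel sums equalised. Reported thermal stability, relative to control samples and from duplicates, is a log2 fold change.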

[1] = compound: Cc1cccc(CC(=O)N2CCc3c2ccc(-c2cn(C)c4ncnc(N)c24)c3F)n1
Outline: as §1

nilotinib = compound: Cc1cn(-c2cc(NC(=O)c3ccc(C)c(Nc4nccc(-c5cccnc5)n4)c3)cc(C(F)(F)F)c2)cn1 [nilotinib]
Outline: as §1

[2] = compound: Cc1nc(Nc2n[nH]c3c2CN(C(=O)N[C@H](CN(C)C)c2ccccc2)C3(C)C)c2sccc2n1
Outline: as §1

dasatinib = compound: Cc1nc(Nc2ncc(C(=O)Nc3c(C)cccc3Cl)s2)cc(N2CCN(CCO)CC2)n1 [dasatinib]
Outline: as §1

[3] = compound: Cc1ncc(-c2ccnc(Nc3ccc(S(C)(=O)=O)cc3)n2)n1C(C)C
Outline: as §1

[4] = compound: Cn1cc(-c2ccc3c(c2)CCN3C(=O)Cc2cccc(C(F)(F)F)c2)c2c(N)ncnc21
Outline: as §1

[5] = compound: Cn1cc(-c2ccc3nnc(C(F)(F)c4ccc5ncccc5c4)n3n2)cn1
Outline: as §1

tipifarnib = compound: Cn1cncc1[C@@](N)(c1ccc(Cl)cc1)c1ccc2c(c1)c(-c1cccc(Cl)c1)cc(=O)n2C [tipifarnib]
Outline: as §1

mubritinib = compound: FC(F)(F)c1ccc(/C=C/c2nc(COc3ccc(CCCCn4ccnn4)cc3)co2)cc1 [mubritinib]
Outline: as §1

[6] = compound: NC(=O)Nc1cc(-c2cccc(F)c2)sc1C(=O)N[C@H]1CCCNC1
Outline: as §1

[7] = compound: NC(=O)c1cnc(N[C@@H]2CCCC[C@@H]2N)nc1Nc1cccc(-n2nccn2)c1
Outline: as §1

[8] = compound: NC1(c2ccc(-c3nc4ccn5c(=O)[nH]nc5c4cc3-c3ccccc3)cc2)CCC1
Outline: as §1

[9] = compound: NCC(=O)Nc1ccc(-n2nc(C(F)(F)F)cc2-c2ccc3c(ccc4ccccc43)c2)cc1
Outline: as §1

entinostat = compound: Nc1ccccc1NC(=O)c1ccc(CNC(=O)OCc2cccnc2)cc1 [entinostat]
Outline: as §1

vorinostat = compound: O=C(CCCCCCC(=O)Nc1ccccc1)NO [vorinostat]
Outline: as §1

citarinostat = compound: O=C(CCCCCCNC(=O)c1cnc(N(c2ccccc2)c2ccccc2Cl)nc1)NO [citarinostat]
Outline: as §1

silmitasertib = compound: O=C(O)c1ccc2c(c1)nc(Nc1cccc(Cl)c1)c1ccncc12 [silmitasertib]
Outline: as §1

[10] = compound: O=C1NC(=O)C(c2cnc3ccccn23)=C1c1cn2c3c(cc(F)cc13)CN(C(=O)N1CCCCC1)CC2
Outline: as §1

[11] = compound: c1cc(OCCN2CCCCC2)cc(-c2n[nH]c3ccc(-c4nnc[nH]4)cc23)c1
Outline: as §1

Measured: log2 fold change

ARL2BP (UniProt Q9Y2Y0)
Chain of UniProt Q9Y2Y0 (Q9Y2Y0 whole entry, looked up): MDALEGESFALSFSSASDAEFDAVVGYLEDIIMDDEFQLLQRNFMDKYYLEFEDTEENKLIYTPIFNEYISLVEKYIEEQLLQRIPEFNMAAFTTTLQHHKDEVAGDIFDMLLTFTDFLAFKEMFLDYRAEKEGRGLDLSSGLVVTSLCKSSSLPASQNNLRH
inactive: bafetinib 0.001 | [1] 0 | nilotinib -0.078 | [2] -0.086 | dasatinib -0.069 | [3] -0.103 | [4] 0.125 | [5] 0.011 | tipifarnib -0.091 | mubritinib -0.027 | [6] -0.056 | [7] -0.108 | [8] -0.129 | [9] -0.088 | entinostat -0.057 | vorinostat 0.132 | citarinostat 0.006 | silmitasertib -0.02 | [10] 0.108 | [11] 0.046

ATAD1 (UniProt Q8NBU5)
Chain of UniProt Q8NBU5 (Q8NBU5 whole entry, looked up): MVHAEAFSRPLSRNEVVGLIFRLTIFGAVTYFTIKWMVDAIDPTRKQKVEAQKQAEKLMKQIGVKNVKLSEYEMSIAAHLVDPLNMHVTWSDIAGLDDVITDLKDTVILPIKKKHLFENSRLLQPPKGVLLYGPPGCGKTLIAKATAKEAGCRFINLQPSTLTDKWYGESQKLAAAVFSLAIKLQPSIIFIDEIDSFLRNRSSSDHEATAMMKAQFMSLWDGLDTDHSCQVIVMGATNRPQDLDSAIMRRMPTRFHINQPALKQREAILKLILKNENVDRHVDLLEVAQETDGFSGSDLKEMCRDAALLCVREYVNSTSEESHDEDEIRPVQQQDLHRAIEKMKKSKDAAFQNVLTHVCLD
inactive: bafetinib -0.007 | [1] 0.048 | nilotinib 0.02 | [2] -0.008 | dasatinib -0.033 | [3] -0.002 | [4] 0.037 | [5] -0.026 | tipifarnib 0.014 | mubritinib -0.028 | [6] -0.036 | [7] -0.056 | [8] -0.015 | [9] -0.009 | entinostat 0.038 | vorinostat 0.012 | citarinostat 0.032 | silmitasertib 0.012 | [10] 0.197 | [11] -0.053

ARFGEF1 (UniProt Q9Y6D6)
Chain of UniProt Q9Y6D6 (Q9Y6D6 whole entry, looked up): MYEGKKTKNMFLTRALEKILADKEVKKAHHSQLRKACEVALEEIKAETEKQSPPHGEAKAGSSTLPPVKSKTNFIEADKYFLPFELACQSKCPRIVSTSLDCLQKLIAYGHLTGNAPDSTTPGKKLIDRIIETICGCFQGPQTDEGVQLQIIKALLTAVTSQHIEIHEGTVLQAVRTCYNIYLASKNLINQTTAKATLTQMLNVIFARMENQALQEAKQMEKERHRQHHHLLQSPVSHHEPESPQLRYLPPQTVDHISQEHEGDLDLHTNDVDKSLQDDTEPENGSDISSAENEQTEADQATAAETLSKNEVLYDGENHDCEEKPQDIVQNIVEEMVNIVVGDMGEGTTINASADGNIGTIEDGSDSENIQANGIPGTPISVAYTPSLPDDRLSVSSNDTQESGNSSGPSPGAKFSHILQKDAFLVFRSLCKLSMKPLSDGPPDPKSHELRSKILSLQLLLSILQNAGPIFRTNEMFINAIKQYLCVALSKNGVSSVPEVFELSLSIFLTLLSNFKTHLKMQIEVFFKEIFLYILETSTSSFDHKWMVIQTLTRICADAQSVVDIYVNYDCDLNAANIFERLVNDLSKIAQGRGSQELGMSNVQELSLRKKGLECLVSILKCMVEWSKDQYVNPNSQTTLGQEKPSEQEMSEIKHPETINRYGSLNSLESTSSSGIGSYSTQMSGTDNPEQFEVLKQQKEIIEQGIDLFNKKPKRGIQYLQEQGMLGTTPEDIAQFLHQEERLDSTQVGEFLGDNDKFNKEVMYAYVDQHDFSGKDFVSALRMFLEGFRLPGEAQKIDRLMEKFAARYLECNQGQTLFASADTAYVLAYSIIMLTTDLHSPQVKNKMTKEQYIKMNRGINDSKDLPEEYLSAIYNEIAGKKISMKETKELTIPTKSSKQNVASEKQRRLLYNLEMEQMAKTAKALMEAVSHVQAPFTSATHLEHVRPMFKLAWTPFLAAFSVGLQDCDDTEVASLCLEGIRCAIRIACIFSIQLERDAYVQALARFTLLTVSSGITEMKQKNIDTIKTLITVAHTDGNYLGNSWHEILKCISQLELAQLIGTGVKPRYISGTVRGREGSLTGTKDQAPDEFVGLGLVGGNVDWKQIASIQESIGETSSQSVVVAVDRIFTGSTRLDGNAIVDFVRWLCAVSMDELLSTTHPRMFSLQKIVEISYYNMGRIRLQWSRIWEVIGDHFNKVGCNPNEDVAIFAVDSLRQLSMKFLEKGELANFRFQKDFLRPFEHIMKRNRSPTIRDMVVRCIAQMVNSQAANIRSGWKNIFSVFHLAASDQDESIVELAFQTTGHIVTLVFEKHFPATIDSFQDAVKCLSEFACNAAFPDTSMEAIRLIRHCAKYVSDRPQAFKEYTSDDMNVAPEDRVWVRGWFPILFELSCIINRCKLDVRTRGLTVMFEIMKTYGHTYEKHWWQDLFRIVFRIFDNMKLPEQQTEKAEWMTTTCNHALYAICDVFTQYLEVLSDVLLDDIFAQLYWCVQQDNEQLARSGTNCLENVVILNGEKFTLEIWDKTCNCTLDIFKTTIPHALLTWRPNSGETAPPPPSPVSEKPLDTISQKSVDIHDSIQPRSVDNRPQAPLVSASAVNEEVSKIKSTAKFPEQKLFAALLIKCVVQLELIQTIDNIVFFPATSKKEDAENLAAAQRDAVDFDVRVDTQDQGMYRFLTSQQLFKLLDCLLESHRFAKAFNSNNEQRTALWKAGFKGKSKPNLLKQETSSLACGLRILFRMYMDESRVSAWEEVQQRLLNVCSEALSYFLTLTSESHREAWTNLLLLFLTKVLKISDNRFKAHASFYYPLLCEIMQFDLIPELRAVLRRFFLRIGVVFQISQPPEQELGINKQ
inactive: bafetinib 0.052 | [1] 0.006 | nilotinib -0.024 | [2] 0.014 | dasatinib -0.026 | [3] 0.008 | [4] 0.005 | [5] 0.047 | tipifarnib 0.009 | mubritinib -0.021 | [6] 0.028 | [7] 0.121 | [8] -0.023 | [9] 0.006 | entinostat -0.044 | vorinostat 0.02 | citarinostat 0.009 | silmitasertib 0.065 | [10] 0.023 | [11] 0.069

ATP6V0A1 (UniProt Q93050)
inactive: bafetinib -0.078

BST2 (UniProt Q10589)
Chain of UniProt Q10589 (Q10589 whole entry, looked up): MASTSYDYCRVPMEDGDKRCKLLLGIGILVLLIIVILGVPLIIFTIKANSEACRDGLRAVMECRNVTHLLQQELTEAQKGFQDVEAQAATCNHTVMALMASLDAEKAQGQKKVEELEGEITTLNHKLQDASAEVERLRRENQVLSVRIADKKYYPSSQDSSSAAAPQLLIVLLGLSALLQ
inactive: bafetinib 0.061 | [1] -0.009 | nilotinib 0.048 | [2] -0.059 | dasatinib -0.016 | [3] -0.096 | [4] -0.052 | [5] 0.029 | tipifarnib 0.036 | mubritinib -0.015 | [6] 0.031 | [7] 0.02 | [8] 0.003 | [9] 0.132 | entinostat 0.03 | vorinostat -0.026 | citarinostat -0.058 | silmitasertib 0.009 | [10] 0.112 | [11] -0.092

AKR1C3 (UniProt P42330)
Chain of UniProt P42330 (P42330 whole entry, looked up): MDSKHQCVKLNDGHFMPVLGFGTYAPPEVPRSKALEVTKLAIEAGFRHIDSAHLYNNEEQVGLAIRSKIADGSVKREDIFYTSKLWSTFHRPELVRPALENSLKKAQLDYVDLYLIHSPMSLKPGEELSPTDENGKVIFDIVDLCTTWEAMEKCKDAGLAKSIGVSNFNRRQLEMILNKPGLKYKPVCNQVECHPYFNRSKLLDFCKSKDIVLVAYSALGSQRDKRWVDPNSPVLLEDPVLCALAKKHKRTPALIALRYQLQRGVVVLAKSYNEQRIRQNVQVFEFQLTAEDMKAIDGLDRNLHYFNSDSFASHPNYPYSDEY
active: [5] 0.557 | tipifarnib 0.862
inactive: bafetinib 0.018 | [1] -0.03 | nilotinib 0.025 | [2] 0.004 | dasatinib -0.038 | [3] 0.078 | [4] 0.068 | mubritinib -0.147 | [6] 0.119 | [7] 0.064 | [8] 0.235 | [9] -0.032 | entinostat 0.106 | vorinostat -0.058 | citarinostat 0.049 | silmitasertib 0.126 | [10] 0.211 | [11] 0.154

ADRM1 (UniProt Q16186)
Chain of UniProt Q16186 (Q16186 whole entry, looked up): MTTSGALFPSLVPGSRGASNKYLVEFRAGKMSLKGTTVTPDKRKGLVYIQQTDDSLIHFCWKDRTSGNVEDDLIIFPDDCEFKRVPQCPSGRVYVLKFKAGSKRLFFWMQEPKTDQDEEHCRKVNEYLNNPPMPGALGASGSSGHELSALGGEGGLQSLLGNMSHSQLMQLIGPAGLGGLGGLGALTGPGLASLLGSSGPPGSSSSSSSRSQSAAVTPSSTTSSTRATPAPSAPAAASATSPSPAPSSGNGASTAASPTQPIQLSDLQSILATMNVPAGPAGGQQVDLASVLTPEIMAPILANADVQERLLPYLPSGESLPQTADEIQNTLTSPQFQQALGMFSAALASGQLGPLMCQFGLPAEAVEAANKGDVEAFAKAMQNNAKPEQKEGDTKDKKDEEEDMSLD
active: bafetinib 0.238
inactive: [1] 0.072 | nilotinib 0.028 | [2] 0.063 | dasatinib -0.036 | [3] 0.006 | [4] -0.061 | [5] -0.003 | tipifarnib 0.01 | mubritinib -0.006 | [6] -0.009 | [7] -0.045 | [8] -0.058 | [9] 0.006 | entinostat -0.012 | vorinostat 0.038 | citarinostat 0.067 | silmitasertib 0 | [10] 0.064 | [11] -0.052

BRD4 (UniProt O60885)
inactive: bafetinib 0.067 | [1] 0.054 | nilotinib -0.144 | [2] 0.017 | dasatinib -0.094 | [3] -0.233 | [4] 0.011 | [5] -0.046 | tipifarnib -0.09 | mubritinib 0.032 | [6] -0.031 | [7] -0.096 | [8] -0.112 | [9] -0.119 | entinostat -0.097 | citarinostat -0.123 | silmitasertib 0.024 | [10] -0.129 | [11] 0.028
active: vorinostat -0.463

ADPRHL2 (UniProt Q9NX46)
inactive: bafetinib 0.201 | [1] 0.029 | nilotinib 0.013 | [2] 0.164 | dasatinib -0.034 | [3] 0.124 | [4] 0.082 | [5] 0.052 | tipifarnib -0.159 | [6] -0.022 | [7] -0.02 | [8] -0.056 | [9] -0.045 | entinostat 0.027 | vorinostat -0.039 | citarinostat 0.076 | silmitasertib -0.045 | [10] -0.028 | [11] 0.055
active: mubritinib 0.349

AKR1C2 (UniProt P52895)
Chain of UniProt P52895 (P52895 whole entry, looked up): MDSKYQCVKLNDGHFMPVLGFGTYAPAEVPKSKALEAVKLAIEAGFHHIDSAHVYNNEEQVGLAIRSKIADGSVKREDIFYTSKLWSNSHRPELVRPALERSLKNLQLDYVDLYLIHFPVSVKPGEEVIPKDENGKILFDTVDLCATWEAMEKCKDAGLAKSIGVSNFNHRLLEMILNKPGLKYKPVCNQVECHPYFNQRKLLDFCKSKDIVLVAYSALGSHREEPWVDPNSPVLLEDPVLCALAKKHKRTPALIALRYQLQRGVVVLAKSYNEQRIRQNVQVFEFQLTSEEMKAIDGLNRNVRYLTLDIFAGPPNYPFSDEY
inactive: bafetinib 0.103 | [1] -0.111 | nilotinib 0.029 | [2] -0.057 | dasatinib -0.012 | [3] 0.028 | [4] -0.07 | [5] 0.223 | tipifarnib 0.271 | mubritinib -0.06 | [6] 0.133 | [7] -0.092 | [8] 0.206 | [9] -0.006 | entinostat -0.129 | vorinostat 0.012 | citarinostat 0.018 | silmitasertib 0.257 | [10] 0.079 | [11] -0.076

ATAD3A isoform 2 (UniProt Q9NVI7)
Chain of UniProt Q9NVI7 (Q9NVI7 whole entry, looked up): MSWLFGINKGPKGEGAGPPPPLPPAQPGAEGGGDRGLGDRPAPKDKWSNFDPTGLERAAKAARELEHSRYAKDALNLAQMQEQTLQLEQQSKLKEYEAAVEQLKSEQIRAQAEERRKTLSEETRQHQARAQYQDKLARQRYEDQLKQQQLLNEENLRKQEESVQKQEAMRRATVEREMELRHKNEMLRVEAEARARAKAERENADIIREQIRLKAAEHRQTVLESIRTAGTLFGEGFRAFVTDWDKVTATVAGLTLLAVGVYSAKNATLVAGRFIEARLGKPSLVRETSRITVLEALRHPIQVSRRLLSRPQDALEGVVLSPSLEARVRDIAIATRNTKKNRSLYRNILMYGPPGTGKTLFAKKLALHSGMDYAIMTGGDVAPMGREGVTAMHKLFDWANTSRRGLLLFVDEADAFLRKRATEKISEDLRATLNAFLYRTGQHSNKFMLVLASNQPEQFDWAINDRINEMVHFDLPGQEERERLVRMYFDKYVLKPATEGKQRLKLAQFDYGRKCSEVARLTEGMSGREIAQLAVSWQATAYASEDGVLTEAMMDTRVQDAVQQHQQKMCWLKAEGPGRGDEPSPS
inactive: bafetinib -0.104 | [1] 0.035 | nilotinib -0.141 | [2] -0.053 | dasatinib -0.094 | [3] 0 | [4] -0.082 | [5] -0.101 | tipifarnib 0.097 | mubritinib -0.215 | [6] 0.011 | [7] -0.088 | [8] -0.128 | [9] -0.088 | entinostat 0.053 | vorinostat 0.123 | citarinostat 0.076 | silmitasertib 0.051 | [10] 0.12 | [11] -0.127

ATOX1 (UniProt O00244)
Chain of UniProt O00244 (O00244 whole entry, looked up): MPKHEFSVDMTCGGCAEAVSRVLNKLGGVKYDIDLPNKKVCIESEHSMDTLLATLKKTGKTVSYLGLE
active: tipifarnib -0.404
inactive: bafetinib -0.02 | [1] 0.043 | nilotinib 0.047 | [2] 0.036 | dasatinib 0.161 | [3] -0.009 | [4] 0.174 | [5] -0.084 | mubritinib 0.004 | [6] 0.175 | [7] 0.273 | [8] -0.032 | [9] 0.03 | entinostat 0.081 | vorinostat -0.018 | citarinostat 0.091 | silmitasertib -0.105 | [10] -0.081 | [11] -0.004

ADK (UniProt P55263)
active: dasatinib 0.387
inactive: bafetinib 0.201 | [1] 0 | nilotinib 0.122 | [2] 0.208 | [3] 0.07 | [4] 0.006 | [5] 0.241 | tipifarnib 0.291 | mubritinib 0.037 | [6] -0.071 | [7] 0.07 | [8] 0.12 | [9] -0.04 | entinostat -0.087 | vorinostat -0.044 | citarinostat -0.02 | silmitasertib 0.011 | [10] 0.232 | [11] 0.158

ANKZF1 (UniProt Q9H8Y5)
Chain of UniProt Q9H8Y5 (Q9H8Y5 whole entry, looked up): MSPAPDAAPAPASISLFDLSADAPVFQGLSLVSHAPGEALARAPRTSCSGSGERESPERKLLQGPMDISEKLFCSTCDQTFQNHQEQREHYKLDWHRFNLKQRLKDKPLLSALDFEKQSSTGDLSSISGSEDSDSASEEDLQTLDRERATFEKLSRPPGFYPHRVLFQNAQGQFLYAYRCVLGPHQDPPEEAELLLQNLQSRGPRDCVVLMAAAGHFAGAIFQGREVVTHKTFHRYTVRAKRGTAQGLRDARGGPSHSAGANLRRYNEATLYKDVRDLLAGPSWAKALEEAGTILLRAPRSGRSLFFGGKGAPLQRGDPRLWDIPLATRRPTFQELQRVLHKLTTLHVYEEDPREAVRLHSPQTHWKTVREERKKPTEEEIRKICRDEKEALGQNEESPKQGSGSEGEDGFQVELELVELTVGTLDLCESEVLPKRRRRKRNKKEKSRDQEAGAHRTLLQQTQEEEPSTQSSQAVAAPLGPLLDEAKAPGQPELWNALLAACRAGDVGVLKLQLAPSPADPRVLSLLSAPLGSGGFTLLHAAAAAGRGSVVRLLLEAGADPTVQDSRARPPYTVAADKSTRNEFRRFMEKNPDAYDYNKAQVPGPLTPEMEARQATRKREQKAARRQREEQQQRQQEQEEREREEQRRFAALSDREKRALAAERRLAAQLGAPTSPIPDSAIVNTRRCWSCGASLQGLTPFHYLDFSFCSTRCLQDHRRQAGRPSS
inactive: bafetinib 0.104 | [1] -0.047 | nilotinib -0.151 | [2] -0.29 | dasatinib -0.04 | [3] 0.018 | [4] -0.005 | [5] -0.126 | tipifarnib 0.026 | mubritinib -0.074 | [6] -0.008 | [7] 0.026 | [8] 0.072 | [9] -0.001 | entinostat 0.03 | vorinostat 0.054 | citarinostat -0.006 | silmitasertib -0.051 | [10] 0.215 | [11] -0.065

AIP (UniProt O00170)
inactive: bafetinib 0.017 | [1] 0.02 | nilotinib -0.062 | [2] -0.009 | dasatinib -0.144 | [3] 0.056 | [4] 0.031 | [5] 0.012 | tipifarnib -0.058 | mubritinib 0.015 | [6] -0.004 | [7] 0.011 | [8] -0.128 | [9] 0.018 | entinostat 0.084 | vorinostat 0.076 | citarinostat 0.105 | silmitasertib 0.038 | [10] 0.031 | [11] 0.036

ARGLU1 (UniProt Q9NWB6)
inactive: bafetinib 0.165 | [1] -0.058 | nilotinib 0.184 | dasatinib 0.146 | [3] -0.027 | [4] -0.046 | [5] -0.031 | tipifarnib 0.043 | mubritinib -0.057 | [6] -0.089 | [7] 0.01 | [8] 0.168 | [9] -0.08 | entinostat -0.071 | vorinostat -0.061 | citarinostat 0.026 | silmitasertib -0.245 | [10] 0.319 | [11] -0.208
active: [2] -1.13

ACP2 (UniProt P11117)
inactive: bafetinib -0.107 | [1] -0.06 | nilotinib 0.002 | [2] -0.006 | dasatinib 0 | [3] 0.02 | [4] 0.015 | [5] 0.03 | tipifarnib 0.061 | mubritinib -0.008 | [6] -0.014 | [7] 0.002 | [8] -0.124 | [9] 0.018 | entinostat -0.01 | vorinostat -0.003 | citarinostat 0.05 | silmitasertib 0.069 | [10] -0.052 | [11] -0.102
